High-throughput results as filed in PubChem.
The list is not random: actives were taken first. Their share in the collection is about 5.4%.
CSC inhib = cancer stem cell inhibition; hit rate 1.1% among 300,000; cancer stem cell-like cells viability, luminescence; inhibition, % at 7.5 µM; in the data active = inhibition above about 75%; inconclusive = no clear call, values can overlap the other calls; tested in HMLE shEcad cells
PP1 inh = counter-screen for PP5 inhibitors: inhibitors of human PP1-alpha | P62136 | inhibition, % at 6.7 µM | purified PP1alpha, OMFP fluorescence | hit rate 0.9% among 320,000;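 active = inhibition above the mean inhibition of all tested compounds plus 3 SD, computed separately for each screening campaign, cut at about 15% in these data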
Target sequence (P62136 whole entry, looked up): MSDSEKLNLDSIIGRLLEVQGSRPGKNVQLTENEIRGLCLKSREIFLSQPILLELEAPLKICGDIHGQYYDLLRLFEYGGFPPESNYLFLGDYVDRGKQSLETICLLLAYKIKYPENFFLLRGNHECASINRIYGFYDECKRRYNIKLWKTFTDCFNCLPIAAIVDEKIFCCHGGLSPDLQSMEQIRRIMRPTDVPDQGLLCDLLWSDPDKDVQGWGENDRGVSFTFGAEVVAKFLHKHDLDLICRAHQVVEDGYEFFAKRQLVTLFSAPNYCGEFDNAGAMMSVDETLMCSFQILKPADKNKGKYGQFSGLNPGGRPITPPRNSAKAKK
PP5 inh = inhibitors of human protein phosphatase 5 (PP5) | hit rate 0.18% among 320,000 | purified PP5c, OMFP substrate fluorescence | inhibition, % at 6.7 µM;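 active = inhibition above the campaign's mean inhibition across all tested compounds plus 3 SD, cut at about 9.5% in these data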;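 also: 0% = DMSO only and 100% = 100 µM cantharidin control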
ALR H2O2 inh = blocks human ALR sulfhydryl oxidase activity | inhibition, % (test concentration not listed) | purified ALR, DTT oxidation, H2O2 HRP-luminol luminescence | hit rate 3.8% among 290,000 | AID 485317 | P55789;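 active = mean replicate inhibition above about 79%, with every replicate also reaching it, limit read from the data; inconclusive = only one of the two criteria met; inactive = mean below limit and not every replicate reaching it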
Target sequence (P55789 whole entry, looked up): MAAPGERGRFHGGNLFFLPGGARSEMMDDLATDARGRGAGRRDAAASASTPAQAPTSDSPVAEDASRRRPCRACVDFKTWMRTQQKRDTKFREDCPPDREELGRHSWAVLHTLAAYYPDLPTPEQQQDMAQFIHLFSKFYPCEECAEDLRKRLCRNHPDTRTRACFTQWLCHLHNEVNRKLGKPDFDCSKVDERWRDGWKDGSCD
Calb FLC = affects C. albicans growth with fluconazole. C. albicans CaCi-2 (fluconazole-resistant clinical isolate) + fluconazole, Alamar Blue growth, 48 h. growth inhibition, % (test concentration not listed). hit rate 0.57% among 300,000;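 active = growth inhibition above about 58% in most replicates, limit read from the data, passing the limit was not always enough; inconclusive = exactly half the replicates above a set limit; inactive = most replicates below a set limit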;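 also: all wells also contain fluconazole at 8 µg/ml as a sub-toxic cotreatment; 0% = median of DMSO wells and 100% = median of geldanamycin control wells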
PP1 inh confirm = confirmation of human PP1 phosphatase inhibitors; AID 2358; purified PP1alpha, OMFP substrate fluorescence; hit rate 52% among 1,900; inhibition, % at 6.7 µM; shares compounds with PP1 inh;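 active = mean PP1 inhibition above a set limit taken from the earlier primary screen, cut at about 15% in these data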
PP5 counter = counter-screen for PP1 inhibitors: human PP5 phosphatase inhibition | AID 2360 | shares compounds with PP1 inh | purified PP5c, OMFP fluorescence | inhibition, % at 6.7 µM | hit rate 4% among 1,900;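 active = mean PP5 inhibition over triplicate wells above about 9.5% taken from the earlier PP1 screen, limit read from the data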
Numbers without * were called inactive; ? = inconclusive; . = not tested or not shown.

SMILES | CSC inhib | PP1 inh | PP5 inh | ALR H2O2 inh | Calb FLC | PP1 inh confirm | PP5 counter
C=CCN(CC=C)S(=O)(=O)c1ccc(C(=O)Nc2nnc(CSC)o2)cc1 | 24 | 22* | 0 | 38 | 4 | 19* | 7
Cc1ccc(-c2nnc(Nc3cccc(O)c3)c3ccccc23)cc1S(=O)(=O)NCCO | -3 | . | . | 64 | 1 | . | .
COc1ccc(NC(=S)NC(NC(=O)c2cccc(Cl)c2)C(Cl)(Cl)Cl)c([N+](=O)[O-])c1 (stereo not drawn) | . | 18* | 4 | . | 6 | 6 | 1
CC1CCN(C(=O)Cn2nc(C(F)(F)F)c3c2CCCC3)CC1 | 8 | 34* | -2 | -1 | 19 | -4 | -4
CC(NC(=O)c1ccccc1)C(=O)N/N=C/c1ccccc1 (stereo not drawn) | . | -4 | -2 | -3 | -3 | . | .
Oc1ccc(N=Nc2n[nH]c(-c3ccc(Br)cc3)n2)cc1 | 46 | 2 | 5 | -17 | 23 | . | .
COC(=O)c1ccc(CSc2nc3scc(-c4cccs4)c3c(=O)[nH]2)o1 | -3 | 22* | 1 | -14 | 47 | 9 | -2
COc1cccc(C(c2nnnn2CC2CCCO2)N2CCN(C(=O)c3ccco3)CC2)c1OC (stereo not drawn) | -5 | -2 | -1 | 4 | 1 | . | .
C/C(CC(=O)Nc1ccc(OCc2ccccc2)cc1)=N\NC(=O)C(=O)Nc1cccc(C)c1 | 13 | 18* | -2 | -13 | 4 | 0 | -6
CCc1ccc(N=Nc2ccc(O)c3[nH]cnc23)cc1 | 82* | 21* | 0 | -32 | . | 10 | -1
CCn1nc([N+](=O)[O-])c(C(C#N)c2nc3cc(C(F)(F)F)ccc3s2)c(Cl)c1=O (stereo not drawn) | 112* | 22* | 7 | 98* | 24 | 22* | 5
c1ccc(-c2ccc(C3=Nn4c(nnc4-c4cc(-c5ccccc5)n[nH]4)SC3)cc2)cc1 | 1 | 30* | 3 | -22 | 2 | 33* | 3
CCNS(=O)(=O)c1ccc2nc(NC(=O)/C=C/c3cc(OC)c(OC)c(OC)c3)sc2c1 | 45 | 21* | 3 | 2 | -14 | 20* | -5
COc1cccc(/C=N/NC(=O)C[n+]2ccccc2)c1O | -9 | 3 | 8 | 57 | -7 | . | .
Cc1nc2ccc(N=NC3=C(O)CC(C)(C)CC3=O)cc2s1 | -7 | -3 | 2 | . | -6 | . | .
CN(CC1CCCO1)S(=O)(=O)c1ccc(C(=O)Nc2nc3cc4c(cc3s2)OCO4)cc1 (stereo not drawn) | 31 | 23* | 4 | -11 | 1 | 26* | -4
O=C(NC(=S)Nc1cccc(O)c1)c1cncc(Br)c1 | -2 | -5 | -2 | -6 | 13 | . | .
O=C1/C(=C/C=C/c2ccco2)SC(=S)N1c1ccc(O)cc1 | 17 | 38* | -1 | 27 | 2 | 6 | -2
c1cc2ccc3ccc(-n4cnnn4)c4ccc(c1)c2c34 | 12 | 20* | 1 | -18 | -1 | 23* | -1
CN(C)c1cc(=O)n2c(n1)SCCC2 | -6 | -2 | 1 | 2 | -8 | . | .
O=C(CCc1nc2ccccc2c(=O)[nH]1)Nc1cccc(S(=O)(=O)N2CCCCC2)c1 | -3 | 0 | 2 | 1 | -2 | . | .
CCN(CC)/C(=N\S(=O)(=O)c1ccccc1C)c1ccccc1 | 12 | 7 | -1 | 2 | 26 | . | .
CCOc1cc(C2C(C(=O)c3ccco3)=C(O)C(=O)N2CCc2ccccc2)ccc1O (stereo not drawn) | 5 | 20* | 1 | 22 | 8 | 22* | -1
CC1CC(=O)c2c(cc3c(-c4c(O)cc(O)c5c(O)c6c(cc45)OC(C)CC6=O)c(O)cc(O)c3c2O)O1 (stereo not drawn) | -1 | 70* | 1 | 51 | -16 | 48* | 2
CCOC(=O)Cc1csc(NC(=O)c2sc3nc4ccc(CC)cc4cc3c2N)n1 | -19 | 30* | 0 | -4 | 15 | 25* | -2
SMILES | CSC inhib | PP1 inh | PP5 inh | ALR H2O2 inh | Calb FLC | PP1 inh confirm | PP5 counter
c1ccc(-c2c(-c3ccccc3)n(Cc3ccco3)c3ncnc(NCCCn4ccnc4)c23)cc1 | 133* | 24* | 4 | -9 | -27 | 15 | 3
CC(=O)c1cccc(S(=O)(=O)N2CCCC(c3nc4c(nnn4Cc4cccc(Cl)c4)c(=O)[nH]3)C2)c1 (stereo not drawn) | -3 | 20* | 3 | 2 | -1 | 15* | 2
O=C(Nc1nc2c(ccc3ccccc32)s1)c1ccco1 | 13 | 0 | 4 | -48 | 66 | . | .
CS(=O)(=O)Nc1ccc(C(=O)NCC2CCCO2)cc1 (stereo not drawn) | -1 | -1 | 2 | 1 | -10 | . | .
C#CCOCCOCCOCCNc1nc(N2CCN(C(=O)CCCCCCCCCCNC(=O)[C@@H](CCSC)n3cc(CCO)nn3)CC2)nc(N2CCN(C(=O)CCCCCCCCCCNC(=O)[C@H](CO)n3cc(CCCCCN)nn3)CC2)n1 | 0 | 49* | 2 | -10 | . | 49* | 0
CC(=O)c1ccc([C@H]2C[C@@]34CN(C(=O)OC(C)(C)C)S(=O)(=O)[C@H]3C[C@H]2O4)cc1 | 21 | -3 | 0 | -4 | 1 | . | .
Cc1ccc(C(=O)C2CCNCC2)cc1 | -4 | -3 | 0 | . | -14 | . | .
COc1ccc(S(=O)(=O)Nc2cccc(SC)c2)cc1C(=O)N1CCOCC1 | -7 | 1 | 0 | -12 | -6 | . | .
C=CCOc1ccc(/C=C2\SC(=S)N(C(C(=O)O)c3ccccc3)C2=O)cc1 (stereo not drawn) | . | . | . | . | 10 | . | .
CC(C)c1ccc(C(C)NC(=O)C2CCCC2)cc1 (stereo not drawn) | -9 | -2 | 4 | -9 | -1 | . | .
O=C(NCC1CCCO1)c1cc2ccccc2[nH]1 (stereo not drawn) | -6 | -5 | -2 | -17 | -20 | . | .
Cc1cccc(CSc2ncnc3ccccc23)c1 | . | 0 | -4 | -14 | -45 | . | .
CCOC(=O)CNC(=O)CN1CCCN(S(=O)(=O)c2ccc(Br)s2)CC1 | 5 | -3 | 1 | -2 | . | . | .
CN1c2ccccc2N(C)C1c1c(O)ccc2ccccc12 | -3 | -1 | 4 | 4 | 14 | . | .
O=C(Nc1ccc(Nc2ccncc2)cc1)c1ccc(Nc2ccnc3ccc([N+](=O)[O-])cc23)cc1[N+](=O)[O-] | 27 | 41* | 6 | 8 | -3 | -11 | 1
CCCSc1nnc(N2C(=O)C(O)=C(C(=O)c3ccco3)C2c2ccccc2F)s1 (stereo not drawn) | -6 | 22* | 3 | 52 | -10 | 14 | -3
CC1=C(C(=O)Nc2ccccc2C)C2(CCCC2)C(C(N)=O)C(=O)N1 (stereo not drawn) | -12 | 26* | -3 | -10 | 6 | -5 | -6
N=c1c2c(-c3ccccc3)c(-c3ccccc3)n(Cc3ccco3)c2ncn1Cc1ccccc1 | 110* | 28* | 1 | -8 | 8 | 1 | -1
Cc1cccc(NC(=O)Cn2c(C)c(C#N)c3ccccc32)c1C | -3 | 21* | 2 | -4 | -8 | 19* | -1
